Experimental data as given in PubChem BioAssay (NCI).
Where “and” joins values, the source holds several entries; their conditions need not be identical. Equal entries are not always repeated. About 83,000 compounds went through this panel and 20% of them were active in at least one assay; those are over-represented in the sample as a whole.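 Cells were grown in 96-well plates and exposed to the test compound at a single concentration for 48 hours; results are reported as percent growth, with values below 10 considered active.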 Calls of active or inactive are those of the source.

Assays:
Assay in all cases: NCI-60 one-dose screen, 48 h (100 = growth as untreated, 0 = no growth, -100 = all killed)
HCT-15 colon = details: 10 µM unless noted
HT29 colon = details: 10 µM unless noted
SNB-75 CNS = details: 10 µM unless noted
SNB-19 CNS = details: 10 µM unless noted
U251 CNS = details: 10 µM unless noted
PC-3 prostate = details: 10 µM unless noted
SK-MEL-5 melanoma = details: 10 µM unless noted
UACC-62 melanoma = system: UACC-62 melanoma
LOX IMVI melanoma = details: 10 µM unless noted
SK-MEL-28 melanoma = details: 10 µM unless noted
SK-MEL-2 melanoma = details: 10 µM unless noted
EKVX NSCLC = details: 10 µM
SN12C renal = details: 10 µM unless noted
TK-10 renal = system: TK-10 renal
ACHN renal = details: 10 µM unless noted
A498 renal = details: 10 µM unless noted
CCRF-CEM leukemia = details: 10 µM
UO-31 renal = details: 10 µM unless noted
CAKI-1 renal = details: 10 µM unless noted
MOLT-4 leukemia = details: 10 µM unless noted

Measured: growth

Cc1ccc(S(=O)(=O)c2ccccc2)cc1
active: HT29 colon 6.22% | SNB-75 CNS -19.3%
inactive: HCT-15 colon 30.5% | SNB-19 CNS 43.4% | U251 CNS 17.2% | PC-3 prostate 30.7% | SK-MEL-5 melanoma 23.7% | UACC-62 melanoma; 10 µM unless noted 63.4% | LOX IMVI melanoma 21% | SK-MEL-28 melanoma 59.6% | SK-MEL-2 melanoma 38.6% | EKVX NSCLC 76.7% | SN12C renal 50.4% | TK-10 renal; 10 µM unless noted 51.6% | ACHN renal 56% | A498 renal 28% | CCRF-CEM leukemia 11.5%

NN1CCOC(c2ccccc2)C1 (stereo not drawn)
inactive: HCT-15 colon 101% | HT29 colon 113% | SNB-75 CNS 109% | SNB-19 CNS 101% | U251 CNS 102% | PC-3 prostate 94.3% | SK-MEL-5 melanoma 103% | UACC-62 melanoma; 10 µM unless noted 90.2% | LOX IMVI melanoma 94.6% | SK-MEL-28 melanoma 112% | SK-MEL-2 melanoma 110% | EKVX NSCLC 115% | SN12C renal 102% | UO-31 renal 71.4% | TK-10 renal; 10 µM unless noted 122% | ACHN renal 99.1% | CAKI-1 renal 109% | A498 renal 107% | CCRF-CEM leukemia 99.3%

CCCCCCCCCCCCCCCCC(C(=O)O)C(O)(CC(=O)O)C(=O)O (stereo not drawn)
98.8% (inactive) and -58.3% (active): SNB-75 CNS
101% (inactive) and 8.93% (active): U251 CNS
inactive: HCT-15 colon 105% and 66.4% | SNB-19 CNS 110% and 15% | PC-3 prostate 110% and 19.8% | SK-MEL-5 melanoma 107% | SK-MEL-28 melanoma 108% | EKVX NSCLC 38.2% | SN12C renal 110% and 17.4% | UO-31 renal 98.7% and 59.3% | TK-10 renal; 10 µM unless noted 94.1% and 34% | ACHN renal 96.8% and 28.4% | A498 renal 113%
active: CCRF-CEM leukemia 2.43%
93.9% (inactive) and -31.8% (active): HT29 colon
106% (inactive) and 0.982% (active): LOX IMVI melanoma
90.3% (inactive) and 1.35% (active): MOLT-4 leukemia
95.4% (inactive) and -42.9% (active): SK-MEL-2 melanoma
108% (inactive) and -70.3% (active): UACC-62 melanoma; 10 µM unless noted

CCCCNc1ccc(Nc2ccccc2)cc1
inactive: HCT-15 colon 94.6% | HT29 colon 51.5% | SNB-75 CNS 84.2% | SNB-19 CNS 76.4% | PC-3 prostate 50.8% | SK-MEL-5 melanoma 67.3% | UACC-62 melanoma; 10 µM unless noted 60.6% | LOX IMVI melanoma 64.9% | SK-MEL-28 melanoma 94.9% | SK-MEL-2 melanoma 87.3% | EKVX NSCLC 37% | SN12C renal 71.9% | UO-31 renal 86.6% | TK-10 renal; 10 µM unless noted 73.6% | ACHN renal 77.6% | CAKI-1 renal 94.6% | A498 renal 82.7% | CCRF-CEM leukemia 24.5% | MOLT-4 leukemia 84.6%

CC[C@H](CC[C@@H](C)[C@H]1CC[C@H]2[C@@H]3CC=C4C[C@@H](O)CC[C@]4(C)[C@H]3CC[C@]12C)C(C)C
inactive: HCT-15 colon 80.9% and 102% | HT29 colon 101% and 109% | SNB-75 CNS 81.3% and 101% | SNB-19 CNS 99.5% and 98.1% | U251 CNS 90.3% and 104% | PC-3 prostate 106% and 98.2% | SK-MEL-5 melanoma 95.2% and 105% | UACC-62 melanoma; 10 µM unless noted 96% and 101% | LOX IMVI melanoma 92.6% and 101% | SK-MEL-28 melanoma 99.9% and 103% | SK-MEL-2 melanoma 100% and 117% | EKVX NSCLC 102% and 107% | SN12C renal 94.7% and 105% | UO-31 renal 92.7% and 96.2% | TK-10 renal; 10 µM unless noted 91.7% and 107% | ACHN renal 94.4% and 103% | A498 renal 103% and 105% | CCRF-CEM leukemia 91.1% and 97.8%

COc1ccc2cc1Oc1ccc(cc1)C[C@H]1c3cc(c(OC)cc3CCN1C)Oc1c(OC)c(OC)cc3c1[C@H](C2)N(C)CC3
inactive: SNB-19 CNS 57.7% | U251 CNS 24.2% | PC-3 prostate 28.8% | SK-MEL-5 melanoma 21.1% | UACC-62 melanoma; 10 µM 103% | UACC-62 melanoma; 100 µM 80.7% and 64.2% | SK-MEL-2 melanoma 131% | EKVX NSCLC 80.5% | SN12C renal 82.2% | TK-10 renal; 10 µM 76.7% | TK-10 renal; 100 µM 71.7% and 56.9% | ACHN renal 74.1% | CAKI-1 renal 68.9% | A498 renal 72.1%
active: HCT-15 colon 3.41% | HT29 colon -32.7% | SNB-75 CNS -7.64% | LOX IMVI melanoma -43.7% | UO-31 renal 3.4% | CCRF-CEM leukemia 3.76%

O=C(CO)C(O)C(O)C(O)C(O)CO (stereo not drawn)
inactive: HCT-15 colon 103% | HT29 colon 109% | SNB-75 CNS 106% and 89.1% | SNB-19 CNS 104% and 103% | U251 CNS 95.7% and 95.4% | PC-3 prostate 101% and 96.1% | SK-MEL-5 melanoma 95.4% and 103% | UACC-62 melanoma; 10 µM unless noted 98.3% and 101% | LOX IMVI melanoma 103% and 98.5% | SK-MEL-28 melanoma 108% and 101% | SK-MEL-2 melanoma 104% and 108% | SN12C renal 99.8% and 97.3% | UO-31 renal 97.8% and 96.6% | TK-10 renal; 10 µM unless noted 106% and 102% | ACHN renal 110% and 109% | CAKI-1 renal 102% and 101% | A498 renal 97.5% and 100% | CCRF-CEM leukemia 103% and 105%

CC1(C)COC(=S)N1
inactive: HCT-15 colon 103% | HT29 colon 104% | SNB-75 CNS 87.4% | SNB-19 CNS 107% | U251 CNS 101% | PC-3 prostate 100% | SK-MEL-5 melanoma 112% | UACC-62 melanoma; 10 µM unless noted 93% | LOX IMVI melanoma 99.9% | SK-MEL-28 melanoma 104% | SK-MEL-2 melanoma 107% | EKVX NSCLC 94.1% | SN12C renal 93.5% | UO-31 renal 90.7% | TK-10 renal; 10 µM unless noted 101% | ACHN renal 97.5% | CAKI-1 renal 95.7% | A498 renal 121% | CCRF-CEM leukemia 108% | MOLT-4 leukemia 108%

O=C1C=C(Nc2ccccc2)c2ccccc2C1=O
inactive: HCT-15 colon 14.4% and 88.9% | HT29 colon 103% and 119% | SNB-75 CNS 23.5% | SNB-19 CNS 45.3% and 95.2% | U251 CNS 96.6% | PC-3 prostate 53.8% and 76.8% | SK-MEL-5 melanoma 74.2% | LOX IMVI melanoma 71.6% | SK-MEL-28 melanoma 105% and 114% | SK-MEL-2 melanoma 101% | EKVX NSCLC 99.8% | SN12C renal 20.9% and 93.6% | UO-31 renal 65.1% and 79.9% | TK-10 renal; 10 µM unless noted 149% and 136% | ACHN renal 30.1% and 92.8% | A498 renal 87% and 113% | CCRF-CEM leukemia 65.8% and 94.4% | MOLT-4 leukemia 72.7% and 87%
4.24% (active) and 97.1% (inactive): UACC-62 melanoma; 10 µM unless noted

O=C1OC(c2ccccc2)=N/C1=C\c1ccccc1
inactive: HCT-15 colon 105% | HT29 colon 113% | SNB-75 CNS 83% | SNB-19 CNS 98.9% | U251 CNS 91% | PC-3 prostate 95.9% | SK-MEL-5 melanoma 97.7% | UACC-62 melanoma; 10 µM unless noted 101% | LOX IMVI melanoma 98.1% | SK-MEL-28 melanoma 108% | SK-MEL-2 melanoma 116% | SN12C renal 102% | UO-31 renal 95.2% | TK-10 renal; 10 µM unless noted 117% | ACHN renal 104% | CAKI-1 renal 110% | CCRF-CEM leukemia 100% | MOLT-4 leukemia 105%

Nc1ncnc2c1ncn2C1OC(COP(=O)(O)O)C(O)C1O (stereo not drawn)
inactive: HCT-15 colon 109% | HT29 colon 114% | SNB-75 CNS 93.1% | SNB-19 CNS 103% | U251 CNS 112% | PC-3 prostate 101% | SK-MEL-5 melanoma 117% | UACC-62 melanoma; 10 µM unless noted 104% | LOX IMVI melanoma 108% | SK-MEL-28 melanoma 119% | EKVX NSCLC 113% | SN12C renal 99.9% | UO-31 renal 100% | TK-10 renal; 10 µM unless noted 122% | ACHN renal 103% | CCRF-CEM leukemia 105% | MOLT-4 leukemia 109%

Cc1ccc(=O)[nH]n1
inactive: HCT-15 colon 110% and 105% | HT29 colon 108% and 99.5% | SNB-75 CNS 108% and 103% | SNB-19 CNS 93.9% | PC-3 prostate 96.3% and 92% | SK-MEL-5 melanoma 101% and 105% | UACC-62 melanoma; 10 µM unless noted 106% and 104% | LOX IMVI melanoma 94.7% and 107% | SK-MEL-28 melanoma 111% and 115% | SK-MEL-2 melanoma 116% and 99.5% | EKVX NSCLC 114% and 115% | SN12C renal 107% and 99.3% | UO-31 renal 90.9% and 95.1% | TK-10 renal; 10 µM unless noted 110% and 101% | ACHN renal 114% and 108% | CAKI-1 renal 103% and 97.7% | A498 renal 110% and 94.1% | CCRF-CEM leukemia 107% and 99.6% | MOLT-4 leukemia 105% and 101%
